# Measured values taken from ChEMBL document CHEMBL1961873, “Compounds: GSK PKIS; Assays: Nanosyn kinase panel” (2012).
# How the values were obtained:
# [1] = target: T1, Serine/threonine-protein kinase TBK1 (Homo sapiens) (UniProt Q9UHD2); details: at 1 µM;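 further: values are mean inhibition of TBK1, screened as part of the GSK published kinase inhibitor set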
# T1 sequence (whole entry): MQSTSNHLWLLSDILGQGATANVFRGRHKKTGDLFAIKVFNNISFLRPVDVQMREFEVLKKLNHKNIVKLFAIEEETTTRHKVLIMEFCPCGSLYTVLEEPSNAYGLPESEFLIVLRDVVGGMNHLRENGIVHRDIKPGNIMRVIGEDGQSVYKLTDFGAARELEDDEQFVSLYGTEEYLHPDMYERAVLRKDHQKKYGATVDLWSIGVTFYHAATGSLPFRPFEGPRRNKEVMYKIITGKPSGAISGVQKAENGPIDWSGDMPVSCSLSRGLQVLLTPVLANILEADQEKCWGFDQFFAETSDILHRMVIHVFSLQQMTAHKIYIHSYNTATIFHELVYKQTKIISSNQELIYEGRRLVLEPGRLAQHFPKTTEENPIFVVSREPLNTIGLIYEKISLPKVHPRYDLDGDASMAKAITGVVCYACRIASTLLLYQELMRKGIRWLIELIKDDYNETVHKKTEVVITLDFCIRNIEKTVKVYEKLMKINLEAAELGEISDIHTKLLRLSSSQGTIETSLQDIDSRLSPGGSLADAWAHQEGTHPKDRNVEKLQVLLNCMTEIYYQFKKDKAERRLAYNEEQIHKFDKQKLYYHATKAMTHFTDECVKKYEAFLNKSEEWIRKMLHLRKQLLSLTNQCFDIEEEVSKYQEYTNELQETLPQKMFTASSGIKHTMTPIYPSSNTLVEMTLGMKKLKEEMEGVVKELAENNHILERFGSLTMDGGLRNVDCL
# [2] = target: T2, Testis-specific serine/threonine-protein kinase 1 (Homo sapiens) (UniProt Q9BXA7); details: at 0.1 µM
# T2 sequence (whole entry): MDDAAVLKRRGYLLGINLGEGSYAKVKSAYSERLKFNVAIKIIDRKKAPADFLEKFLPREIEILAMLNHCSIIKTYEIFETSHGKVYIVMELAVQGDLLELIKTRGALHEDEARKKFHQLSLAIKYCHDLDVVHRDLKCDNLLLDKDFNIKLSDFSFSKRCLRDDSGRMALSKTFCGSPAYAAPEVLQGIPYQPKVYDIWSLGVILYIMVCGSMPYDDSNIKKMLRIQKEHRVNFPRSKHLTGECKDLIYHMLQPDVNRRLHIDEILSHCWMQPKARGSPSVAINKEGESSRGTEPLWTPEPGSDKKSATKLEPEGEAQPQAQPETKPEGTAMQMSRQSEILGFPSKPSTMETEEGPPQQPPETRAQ
# [3] = target: T2, Testis-specific serine/threonine-protein kinase 1 (Homo sapiens); details: at 1 µM
# [4] = target: T3, Testis-specific serine/threonine-protein kinase 2 (Homo sapiens) (UniProt Q96PF2); details: at 0.1 µM
# T3 sequence (whole entry): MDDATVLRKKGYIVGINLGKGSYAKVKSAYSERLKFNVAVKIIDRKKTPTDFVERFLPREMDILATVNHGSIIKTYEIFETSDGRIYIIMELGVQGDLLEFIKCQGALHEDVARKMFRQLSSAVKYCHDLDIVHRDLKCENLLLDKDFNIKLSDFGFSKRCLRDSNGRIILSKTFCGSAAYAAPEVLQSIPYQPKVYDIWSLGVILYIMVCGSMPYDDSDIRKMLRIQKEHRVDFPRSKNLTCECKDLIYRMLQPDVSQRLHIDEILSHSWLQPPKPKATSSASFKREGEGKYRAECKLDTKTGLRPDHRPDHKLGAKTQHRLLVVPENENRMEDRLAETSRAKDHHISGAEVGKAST
# [5] = target: T3, Testis-specific serine/threonine-protein kinase 2 (Homo sapiens); details: at 1 µM
# [6] = target: Casein kinase I isoform alpha (Homo sapiens) (UniProt P48729); details: at 0.1 µM
# Casein kinase I isoform alpha (Homo sapiens), sequence (P48729 2-337 limits assumed): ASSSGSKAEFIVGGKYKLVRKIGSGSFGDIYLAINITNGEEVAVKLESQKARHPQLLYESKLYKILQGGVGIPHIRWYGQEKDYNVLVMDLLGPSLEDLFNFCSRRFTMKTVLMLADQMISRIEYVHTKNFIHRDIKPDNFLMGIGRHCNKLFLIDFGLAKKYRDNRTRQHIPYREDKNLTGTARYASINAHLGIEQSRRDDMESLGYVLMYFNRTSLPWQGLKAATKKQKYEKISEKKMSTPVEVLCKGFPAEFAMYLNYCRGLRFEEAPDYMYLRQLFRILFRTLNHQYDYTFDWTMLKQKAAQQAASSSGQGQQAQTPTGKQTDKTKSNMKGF
# [7] = target: Casein kinase I isoform alpha (Homo sapiens) (UniProt P48729); details: at 1 µM
# [8] = target: Casein kinase I isoform gamma-1 (Homo sapiens) (UniProt Q9HCP0); details: at 0.1 µM
# Casein kinase I isoform gamma-1 (Homo sapiens), sequence (Q9HCP0 whole entry, looked up, canonical isoform): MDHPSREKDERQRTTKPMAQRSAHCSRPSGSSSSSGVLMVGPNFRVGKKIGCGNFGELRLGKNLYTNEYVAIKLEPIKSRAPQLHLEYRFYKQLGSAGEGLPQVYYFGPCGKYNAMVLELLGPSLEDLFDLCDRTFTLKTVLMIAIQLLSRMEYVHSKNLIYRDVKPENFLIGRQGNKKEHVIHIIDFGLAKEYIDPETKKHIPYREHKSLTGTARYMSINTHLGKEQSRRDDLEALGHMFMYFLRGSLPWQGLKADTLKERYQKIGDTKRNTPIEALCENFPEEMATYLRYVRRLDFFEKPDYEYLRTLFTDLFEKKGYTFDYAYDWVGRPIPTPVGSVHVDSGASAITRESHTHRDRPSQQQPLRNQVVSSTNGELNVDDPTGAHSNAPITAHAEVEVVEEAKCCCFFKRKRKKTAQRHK
# [9] = target: Casein kinase I isoform gamma-1 (Homo sapiens) (UniProt Q9HCP0); details: at 1 µM
# [10] = target: Casein kinase I isoform gamma-2 (Homo sapiens) (UniProt P78368); details: at 0.1 µM
# Casein kinase I isoform gamma-2 (Homo sapiens), sequence (P78368 whole entry, looked up, canonical isoform): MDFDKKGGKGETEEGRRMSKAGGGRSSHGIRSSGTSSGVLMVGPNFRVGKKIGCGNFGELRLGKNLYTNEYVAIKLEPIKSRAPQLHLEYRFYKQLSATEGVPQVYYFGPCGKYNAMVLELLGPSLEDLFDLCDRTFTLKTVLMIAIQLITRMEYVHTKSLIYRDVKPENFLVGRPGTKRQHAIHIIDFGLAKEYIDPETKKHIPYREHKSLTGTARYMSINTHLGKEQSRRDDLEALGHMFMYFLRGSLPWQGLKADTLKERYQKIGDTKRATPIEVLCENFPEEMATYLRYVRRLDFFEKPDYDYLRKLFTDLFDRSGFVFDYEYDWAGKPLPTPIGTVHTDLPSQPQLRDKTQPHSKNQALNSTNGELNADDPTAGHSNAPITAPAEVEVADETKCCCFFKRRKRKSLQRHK
# [11] = target: Casein kinase I isoform gamma-2 (Homo sapiens) (UniProt P78368); details: at 1 µM
# [12] = target: Casein kinase I isoform gamma-3 (Homo sapiens) (UniProt Q9Y6M4); details: at 0.1 µM
# Casein kinase I isoform gamma-3 (Homo sapiens), sequence (Q9Y6M4 whole entry, looked up, canonical isoform): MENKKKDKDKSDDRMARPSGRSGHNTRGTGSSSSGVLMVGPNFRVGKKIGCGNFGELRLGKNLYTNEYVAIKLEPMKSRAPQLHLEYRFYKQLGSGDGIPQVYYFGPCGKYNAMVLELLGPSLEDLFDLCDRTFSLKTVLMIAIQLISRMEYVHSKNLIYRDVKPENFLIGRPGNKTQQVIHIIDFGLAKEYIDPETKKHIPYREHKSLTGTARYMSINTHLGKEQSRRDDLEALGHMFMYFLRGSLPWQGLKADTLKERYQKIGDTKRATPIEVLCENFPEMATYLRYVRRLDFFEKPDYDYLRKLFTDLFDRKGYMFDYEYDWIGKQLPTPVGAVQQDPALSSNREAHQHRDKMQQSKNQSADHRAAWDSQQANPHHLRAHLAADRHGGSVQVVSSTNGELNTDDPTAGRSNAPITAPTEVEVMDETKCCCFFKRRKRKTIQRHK
# [13] = target: Casein kinase I isoform gamma-3 (Homo sapiens) (UniProt Q9Y6M4); details: at 1 µM
# [14] = target: Cyclin-dependent kinase 1 (Homo sapiens) (UniProt P06493); details: at 0.1 µM
# Cyclin-dependent kinase 1 (Homo sapiens), sequence (P06493 whole entry, looked up): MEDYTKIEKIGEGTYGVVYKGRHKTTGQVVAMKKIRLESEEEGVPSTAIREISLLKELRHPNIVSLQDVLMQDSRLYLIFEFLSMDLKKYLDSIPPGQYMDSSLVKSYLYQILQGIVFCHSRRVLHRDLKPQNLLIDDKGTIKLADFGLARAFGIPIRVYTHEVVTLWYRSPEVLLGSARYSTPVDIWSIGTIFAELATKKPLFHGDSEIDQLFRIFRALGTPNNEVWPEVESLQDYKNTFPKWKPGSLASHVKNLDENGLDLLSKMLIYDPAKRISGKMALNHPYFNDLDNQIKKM
# [15] = target: Cyclin-dependent kinase 1 (Homo sapiens) (UniProt P06493); details: at 1 µM
# [16] = target: Cyclin-dependent kinase 2 (Homo sapiens) (UniProt P24941); details: at 0.1 µM
# [17] = target: Cyclin-dependent kinase 2 (Homo sapiens) (UniProt P24941); details: at 1 µM
# [18] = target: Cyclin-dependent kinase 2 (Homo sapiens) (UniProt P24941); details: at 0.1 µM; remark: listed apart in the source
# [19] = target: Cyclin-dependent kinase 2 (Homo sapiens) (UniProt P24941); details: at 1 µM; remark: listed apart in the source
# [20] = target: CDK3/Cyclin E (Homo sapiens) (UniProt P24864+Q00526); details: at 0.1 µM;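 further: reported percentages are mean inhibition values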
# CDK3/Cyclin E (Homo sapiens), sequence (P24864 whole entry, looked up): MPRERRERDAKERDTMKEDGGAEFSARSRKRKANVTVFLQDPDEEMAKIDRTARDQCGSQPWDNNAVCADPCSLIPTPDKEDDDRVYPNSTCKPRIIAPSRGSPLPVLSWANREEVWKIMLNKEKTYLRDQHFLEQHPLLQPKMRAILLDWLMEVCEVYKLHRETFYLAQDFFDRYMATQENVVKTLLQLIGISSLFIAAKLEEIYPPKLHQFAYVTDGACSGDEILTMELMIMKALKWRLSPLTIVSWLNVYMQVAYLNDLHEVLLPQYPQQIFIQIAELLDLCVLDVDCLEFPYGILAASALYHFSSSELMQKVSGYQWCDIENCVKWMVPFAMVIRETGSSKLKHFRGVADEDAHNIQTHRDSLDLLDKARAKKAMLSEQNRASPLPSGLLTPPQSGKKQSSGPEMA
# CDK3/Cyclin E (Homo sapiens), sequence (Q00526 whole entry, looked up): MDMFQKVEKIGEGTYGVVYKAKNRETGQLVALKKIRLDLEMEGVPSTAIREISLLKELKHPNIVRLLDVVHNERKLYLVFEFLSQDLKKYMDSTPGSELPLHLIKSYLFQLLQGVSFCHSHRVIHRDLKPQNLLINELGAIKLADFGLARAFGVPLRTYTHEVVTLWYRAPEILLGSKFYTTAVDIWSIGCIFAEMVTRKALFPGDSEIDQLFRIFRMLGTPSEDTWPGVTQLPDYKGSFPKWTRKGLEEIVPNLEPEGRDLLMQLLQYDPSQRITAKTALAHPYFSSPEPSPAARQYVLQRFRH
Compound,inhibition [1] [%],inhibition [2] [%],inhibition [3] [%],inhibition [4] [%],inhibition [5] [%],inhibition [6] [%],inhibition [7] [%],inhibition [8] [%],inhibition [9] [%],inhibition [10] [%],inhibition [11] [%],inhibition [12] [%],inhibition [13] [%],inhibition [14] [%],inhibition [15] [%],inhibition [16] [%],inhibition [17] [%],inhibition [18] [%],inhibition [19] [%],inhibition [20] [%]
O=C1Nc2ccc(C(=O)c3ccco3)cc2C1=Cc1cc(Cl)c(O)c(Cl)c1,40.7,1.18,3.77,1.82,1.41,-0.89,5.16,2.49,4.24,1.66,5.46,1.18,6.13,2.24,7.36,2.59,19.3,4.71,15.7,0.83
CS(=O)(=O)CCNCc1ccc(-c2ccc3ncnc(Nc4ccc(OCc5ccccc5)c(Cl)c4)c3c2)o1,2.91,2.07,1.74,-0.14,0.89,-0.43,0.15,1.35,0.05,-0.08,0.01,0.7,-0.59,2.72,3.96,2.6,3.73,3.64,4.5,0.1
COc1ccc(-c2nn3ncccc3c2-c2ccnc(Nc3ccc(Cl)c(C(F)(F)F)c3)n2)cc1,2.16,2.65,4.89,2.27,5.15,-4.74,0.96,1.89,2.18,1.23,1.48,2.03,0.7,0.45,0.2,1.46,-2.2,1.44,1.76,1.87
Nc1nc(-c2ccccn2)c(-c2ccc3ncccc3n2)s1,5.59,2.46,2.87,0.45,1.96,2.13,6.1,3.23,12.6,3.14,10.1,4,17.4,0.79,3.13,1.62,1.29,4.08,5.96,2.27
O=C1NC(=O)C(c2cccc(Cl)c2)=C1Nc1ccc(O)c(Cl)c1,23.9,1.11,1.63,-0.57,0.16,1.72,9.44,0.2,1.3,0.09,0.54,1.06,0.9,0.73,7.55,1.84,6.86,2.79,10.6,3.01
CC1=C(C(=O)Nc2ccc3[nH]ncc3c2)C(c2ccc(F)cc2)NC(=O)N1 (centres undefined),3.11,1.04,1.21,1.2,1.4,0.46,1.43,1.54,2.31,1.41,1.77,0.29,0.47,0.21,-0.93,3.84,7.76,2.47,9.24,3.12
Nc1ncnc2occ(-c3ccc(NC(=O)Nc4cc(C(F)(F)F)cc(C(F)(F)F)c4)cc3)c12,3.1,-0.4,-1.46,1.06,-2.08,-0.62,1.87,1.49,2.74,0.5,1.8,1.91,1.31,-0.06,4.1,0.86,2.88,1.68,3.96,-1.28
COc1cc2ncn(-c3cc(O[C@H](C)c4ccccc4Cl)c(C(N)=O)s3)c2cc1OC,6.39,4.46,8.45,2.71,4.44,3,3.21,3.26,3.83,2.55,2.68,2.15,3.1,0.89,6.45,–,–,–,–,2.71
Cn1cc(C=C2C(=O)Nc3cccnc32)c2ccccc21,10.2,1.87,1.12,-0.65,-0.52,3.21,14.3,2.59,4.56,1.76,3.63,1.67,5.3,4.27,7.4,2.66,3.89,7.44,8.9,10.7
CCCN1CCC=C(c2ccc(Nc3nc(Nc4ccccc4C(N)=O)c4cc[nH]c4n3)c(C)c2)C1,9.03,29.9,76.7,7.28,37.6,8.97,47.6,22.5,59.8,31.1,–,36.1,69.3,2.18,7.53,5.19,22.5,3.79,28.3,-2.97
CS(=O)(=O)CCNCc1nc(-c2ccc3ncnc(Nc4ccc(F)c(Cl)c4)c3c2)cs1,2.28,1.9,0.45,0.45,1.08,0.89,1.04,1.14,1.55,1.92,0.64,2.39,3.39,-1.31,-0.06,0.75,9.99,0.06,1.32,0.76
COc1cc2ncn(-c3cc(OCc4ccccc4C(F)(F)F)c(C(N)=O)s3)c2cc1OC,13.6,2.93,6.32,2.18,2.55,1.38,3.61,0.9,2.06,–,1.15,-0.01,1.63,-4.16,-1.4,-2.45,1.5,0.41,4.83,-1.21
COc1ccc(-c2coc3ncnc(N)c23)cc1,7.65,4.08,3.27,1.1,0.95,6.3,4.04,4.29,4.94,4.25,6.12,3.42,5.14,1.77,3.58,2.89,0.12,6.07,7.82,4.84
CC1=C(C(=O)Nc2ccc3[nH]ncc3c2)C(c2ccc(Cl)c(Cl)c2)CC(=O)N1 (centres undefined),0.46,2.84,-0.6,1.93,-1.29,-1.74,1.97,0.83,1.68,0.32,1.4,-0.44,1.59,-0.56,-1.08,0.45,4.04,-0.59,3.25,-0.69
